# In all, about 2,400 compounds went through this assay and about 1,400 (58%) were called active. So high a share suggests a set chosen from earlier hits. This is one part of the list. Unmarked numbers belong to inactive results.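 How the source made its calls: active means inhibition of 30% or more at any tested dose; inconclusive means primary hits over the limit that were never retested; inactive means the rest.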
# Assay: ADP Hunter readout inhibition without MgcRacGAP – biochemical, coupled enzyme counter-screen, artefact control for MgcRacGAP inhibitor project, dose response (AID 624351);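 further: signal is the ADP detection kit reading of free GDP without any GAP enzyme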;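 on inhibition: 0% = median positive control wells and 100% = median negative control wells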
# Conditions: fluorescence, no MgcRacGAP; series mostly up to 80 µM; inhibition: at the top concentration
SMILES,inhibition [%],IC50
COc1cc(N2C(=O)C=CC2=O)ccc1N1C(=O)C=CC1=O,3.9,–
N#CC1=C(S)N(c2ccccc2)C2(CCCCC2)NC1=O,-2.39,–
CSc1nc(C)c2c(n1)N(c1ccc(O)cc1)CC2,–,16.2 µM (active)
CCCS(=O)(=O)N1CCN(C2CCC(C)CC2)CC1 (stereo unspecified),15.8,–
Cc1nonc1C(=O)N/N=C/c1ccc(O)c(O)c1,–,17.7 µM (active)
COc1ccc(OC(=O)c2cc(S(=O)(=O)N3CCCC3)ccc2Cl)cc1,2.36,–
Nc1ccc2nc(-c3ccccc3)[nH]c2c1,–,31.9 µM (active)
O=C(CNC(=O)c1ccco1)N/N=C/c1ccc(O)cc1O,–,78.5 µM (active)
COc1cccc(-c2ncc3ccccn23)c1,16.3,–
Cc1ccc(Cl)c(OCCCN(C)Cc2ccccc2)c1,19.9,–
Cc1nonc1C(=O)N/N=C/c1ccc(O)cc1O,–,72 µM (active)
CCS(=O)(=O)c1nn2c(N)c(/C=C3/C=CC(=O)C(OC)=C3)c(=O)nc2s1,–,39.6 µM (active)
Cc1cc(C)c2nc(C)cc(N/N=C/c3ccc(O)cc3)c2c1,–,32.9 µM (active)
O=C(N/N=C/c1ccc(F)cc1)c1cc(-c2ccco2)nc2ccccc12,-10.7,–
COc1cc(/C=C2\SC(N)=NC2=O)ccc1O,–,16.4 µM (active)
COc1cc(CNc2ccc(N3CCN(C(C)=O)CC3)cc2)ccc1OCc1ccccc1,–,13.4 µM (active)
C/C(=C\C(=O)c1ccccc1)Nc1ccc(O)cc1,–,19.2 µM (active)
CCN(c1ccccc1)S(=O)(=O)c1ccc(OC)c(NC(=O)CNCCc2ccccc2)c1,8.56,–
CC(C(=O)Nc1ccc(F)c(F)c1)N1CCN(C)CC1 (stereo unspecified),14.6,–
O=S(=O)(O)c1cc(O)c2ccc(Nc3ccccc3)cc2c1,14.1,–
Clc1nc(NCc2cccnc2)nc(N2CCOCC2)n1,2.09,–
Cc1cc(C)c2c(=N)c3ccccc3n(CCCCCCCCn3c4ccccc4c(=N)c4c(C)cc(C)nc43)c2n1,25.6,–

SMILES,inhibition [%],IC50
COc1ccccc1OCC#CCn1ccnc1,17.3,–
CCOc1ccc(N)cc1OC,–,43.1 µM (active)
O=C(C[n+]1ccccc1)N/N=C/c1ccc(O)cc1,–,81.2 µM (active)
CCN(CC)c1ccc(Nc2nc(Cl)ncc2Br)cc1,–,49.4 µM (active)
CC1CCCN(CCOc2ccc3ccccc3c2Br)C1 (stereo unspecified),10.3,–
Oc1ccccc1/C=N/n1c(-c2ccccc2)n[nH]c1=S,–,71.4 µM (active)
C/C(=N\NC(=O)c1cccc(N/N=C(\C)c2cc(O)ccc2O)c1)c1cc(O)ccc1O,–,75.5 µM (active)
COc1cc(-c2nc3cnccn3c2Nc2ccc(C)cc2)ccc1O,–,45.3 µM (active)
CC(=O)Nc1ccc(Oc2nc(-c3ccccn3)nc3ccccc23)cc1,–,26.7 µM (active)
Cc1ccc(CN2CCN(CC3CC4C=CC3C4)CC2)cc1 (stereo unspecified),13.1,–
COc1ccc(CCNC(=O)CNCC(c2ccccc2)N(C)C)cc1OC (stereo unspecified),23.1,–
COc1ccc2[nH]c3c(N4CCC(O)(c5cccc(C(F)(F)F)c5)CC4)ncnc3c2c1,-0.29,–
COc1cc(/C=N/NC(=O)c2[nH]nc3c2CCc2ccccc2-3)ccc1O,–,56.5 µM (active)
COc1ccc(C(=O)/C=C/c2ccc(O)cc2)c2c1CC(O)C(C)(C)O2 (stereo unspecified),–,52.3 µM (active)
CCOC(=O)C1CCN(C2=NC(=O)/C(=C/c3ccc(O)cc3)S2)CC1,–,22.2 µM (active)
O=C(C1CCCN(Cc2cccnc2)C1)N1CCCCC1 (stereo unspecified),25.6,–
Cc1ccc2c(c1)cc(C(=O)NCc1ccccc1)n2C,1.98,–
CN1CCCN(Cc2ccccc2C(F)(F)F)CC1,24.1,–
Cn1c(N/N=C/c2c[nH]c3ccccc23)nc2ccccc21,–,40.6 µM (active)
CN(C)c1ccc(N=C/C=C2/N(C)c3ccccc3C2(C)C)cc1,–,20.6 µM (active)
O=C(CN1CCN(c2ncccn2)CC1)N1CCCC1,10.6,–
COC(=O)C1CCN(C(=O)COC(=O)/C=C/c2ccc(O)c(OC)c2)CC1,–,44 µM (active)

SMILES,inhibition [%],IC50
CCCCN(C)CCNC(=O)CSCc1ccc(C)cc1,15.9,–
c1ccc(CNC23CC4CC(CC(C4)C2)C3)nc1,17.5,–
Cc1cccc(Nc2c(-c3ccc(O)cc3)nc3ncccn23)c1,–,31.7 µM (active)
COc1cc(CNCc2ccccc2C(F)(F)F)cc(OC)c1,8.66,–
Cc1ccc(C(C2=C(O)CC(C)(C)CC2=O)C2C(=O)CC(C)(C)CC2=O)o1 (stereo unspecified),-3.3,–
C#CCOCCOCCOCCNc1nc(N2CCN(C(=O)[C@H](CCCN=C(N)N)n3cc(C(N)[C@H](C)CC)nn3)CC2)nc(N2CCN(C(=O)[C@H](CCCN=C(N)N)n3cc(C(N)[C@@H](C)CC)nn3)CC2)n1 (stereo partly specified),3.3,–
CCOC(=O)c1sc(/N=C/c2ccc(O)cc2O)cc1C,–,24.7 µM (active)
COc1cc(/C=N\Nc2cc(=O)n(C)c(=O)n2C)ccc1O,–,36 µM (active)
CCN1CCN(c2ccc(N=Cc3ccccc3O)cc2)CC1,–,24.5 µM (active)
Cc1ccc(S(=O)(=O)Nc2ccc(N(C)C)cc2)cc1,–,31.3 µM (active)
CCNc1nc(NCC)nc(N/N=C/c2ccc(O)c(O)c2)n1,–,50.4 µM (active)
C=CCN=c1scc(C)n1/N=C/c1ccc(O)c(O)c1,–,15.4 µM (active)
CCN(CC)CCCNc1nc2ccccc2c2[nH]c3ccc(OC)cc3c12,20.3,–
NC1=NC(=O)S/C1=C\c1ccc(O)cc1,–,20.2 µM (active)
CN(C)c1ccc(NS(=O)(=O)c2ccc(Cl)cc2)cc1,–,33.7 µM (active)
COc1cc(CN(C)CCc2ccccn2)cc(OC)c1OC,26.4,–
COc1cc(/C=N/NC(=O)Cc2nnc(NC(=O)c3ccccc3)s2)ccc1O,24.7,–
COc1cc2nc(N3CCNCC3)nc(N)c2cc1OC,6.38,–
O=C(c1ccccc1F)N1CCN(Cc2ccc3c(c2)OCO3)CC1,15.9,–
Cc1ccc(SCCN2CCN(Cc3ccccc3)CC2)cc1,16.9,–
C=CCOc1ccccc1CN1CCCN(C)CC1,15.9,–
COc1ccc(/C=N/Nc2ncnc3sc4c(c23)CCCC4)cc1O,–,69.1 µM (active)

# Source: PubChem BioAssay AID624351 (Southern Research Specialized Biocontainment Screening …, 2012)
